From PubChem BioAssay (NCATS) come the findings set out here.

Assay [1] in a line: Cellular Toxicity (caspase-3) HepG2 (AID 654). Also: potency is read from the fitted curve at half-maximal effect.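 As to caspase-3 activation: cells exposed to compound for 16 hours before reading; 0% = DMSO alone and 100% = caspase signal from 100 µM tamoxifen.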 In outline:
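HepG2 cells (1500/well) in complete medium were treated with compounds for 16 hr at 37 °C. Caspase-3/7 activity was then read as luminescence from peptide-aminoluciferin cleavage. AC50 came from Hill fits, normalized to DMSO and 100 uM tamoxifen.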

A short description of assay [2]: Cellular Toxicity (caspase-3) Jurkat (AID 655).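 Also: cells exposed to compound for 16 h at 37 °C before reading.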 Also: potency is read from the fitted curve at half-maximal effect. The settings on record: Jurkat caspase-3 activation, luminescence; caspase-3 activation: at 92.2 µM (top of the series), DMSO = 0%, tamoxifen = 100%. In outline:
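Jurkat cells (5000/well) in complete medium exposed 16 h at 37 C; caspase-3/7 activity read by Caspase-Glo luminescence after 20 min at room temperature. Normalized to DMSO and 100 uM tamoxifen; AC50 from Hill fits.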

Assay [3] in a line: Cellular Toxicity (caspase-3) HUV-EC-C (AID 656). The procedure, abridged: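 HUV-EC-C cells (1000/well) in complete medium, compound-treated 16 h at 37 °C; caspase-3/7 activity read by Caspase-Glo 3/7 luminescence. Normalized to DMSO (basal) and 100 uM tamoxifen (100%); AC50 from Hill-equation concentration-response fits.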
Assay [4] is described as follows: Cellular Toxicity (caspase-3) SHSY5Y (AID 657). Also: potency is read from the fitted curve at half-maximal effect. The procedure, abridged:
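SH-SY5Y human neuroblastoma cells, 1500/well, exposed to compound for 16 hours at 37 °C in complete medium. Caspase-3/7 activity read by Caspase-Glo luminescence after 1 hr at room temperature, normalized to DMSO and 10 uM staurosporine; AC50 from Hill fit.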

The nature of assay [5]: Cellular Toxicity (caspase-3) BJ (AID 658).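 Also: 0% = DMSO basal and 100% = 10 µM staurosporine.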 In outline: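 Luminescent aminoluciferin-substrate cleavage reports caspase 3/7 activity in normal human BJ fibroblasts after 16 hr compound exposure at 37 °C. Normalized to DMSO (basal) and 10 uM staurosporine (100%); AC50 from Hill fit of concentration-response.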
Assay [6] is described as follows: Cellular Toxicity (caspase-3) Mesangial (AID 660).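 Also: cells exposed to compound for 16 h before the caspase read.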 The procedure, abridged: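 Human renal glomerular mesangial cells (1000/well) were treated with compounds for 16 h at 37 °C in complete medium, then caspase 3/7 activity was read by Caspase-Glo luminescence. Data were normalized to DMSO and 100 uM tamoxifen; AC50 from Hill fits.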
Assay [7] can be described thus: Cellular Toxicity (caspase-3) SK-N-SH (AID 661).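 Also: 0% = DMSO basal and 100% = 10 µM staurosporine.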 The procedure, abridged:
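SK-N-SH human neuroblastoma cells (1500/well) were treated with compounds for 16 hr at 37 °C in complete medium; caspase 3/7 activity was read by Caspase-Glo luminescence. AC50 came from Hill fits of data normalized to DMSO and 10 uM staurosporine.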

Assay [8] is described as follows: Cellular Toxicity (caspase-3) H-4-II-E (AID 663).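 Also: cells exposed to compound for 16 hr before readout.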 Particulars: H-4-II-E rat hepatoma, scaled: DMSO 0%, 100 µM tamoxifen 100%; at 92.2 µM (top of the series). The procedure, abridged:
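Luminescence from caspase-cleaved aminoluciferin substrate, read 20 min after reagent addition, reports caspase 3/7 activation in rat H-4-II-E cells after 16 hr compound exposure. Normalized to DMSO (basal) and 100 uM tamoxifen (100%); AC50 from Hill fits.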

The nature of assay [9]: Cellular Toxicity (caspase-3) Hek293 (AID 664).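 Also: cells exposed to compound for 16 h at 37 °C before readout.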 In outline:
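HEK293 cells were exposed to compounds in complete medium for 16 hr at 37 °C, then caspase-3/7 activity was read by Caspase-Glo 3/7 luminescence after 20 min at room temperature. Data normalized to DMSO and 100 uM tamoxifen; AC50 from Hill fits.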

Assay [10] in a line: Cellular Toxicity (caspase-3) N2a (AID 665).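 Also: compound exposure lasted 16 h at 37 °C before readout.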 The procedure, abridged:
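Mouse N2a neuroblastoma cells (1500/well) were treated with compounds for 16 h at 37 °C, then caspase-3/7 activity was read by Caspase-Glo luminescence after 1 h at room temperature. Data were normalized to DMSO and 10 uM staurosporine; AC50 from Hill fits.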

Assay [11] is described as follows: Cellular Toxicity (caspase-3) NIH 3T3 (AID 666).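 Also: 0% = DMSO basal and 100% = 100 µM tamoxifen stimulation.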 The procedure, abridged:
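Mouse NIH 3T3 fibroblasts (1000 cells/well) were treated with compound for 16 hr at 37°C in complete medium; caspase-3/7 activity was read by Caspase-Glo luminescence. Normalized to DMSO and 100 uM tamoxifen; AC50 from Hill fits.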

Assay [12] is described as follows: Cellular Toxicity (caspase-3) Renal Proximal Tubule (AID 667).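 Also: cells exposed to compound for 16 hours at 37 °C before detection; 0% = DMSO basal and 100% = 10 µM staurosporine.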 In outline:
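Freshly isolated primary rat kidney proximal tubule cells, 1000/well, treated 16 hr at 37 °C, then Caspase-Glo 3/7 luminescence after 1 hr. Normalized to DMSO and 10 uM staurosporine; AC50 from Hill fit.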

Assay [13] addresses Guanine nucleotide-binding protein G(i) subunit alpha-1 (Homo sapiens) (UniProt P63096). In words: qHTS Assay for Inhibitors of RGS12 GoLoco Motif Activity (Green Fluorophore) (AID 879).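 Also: 0% = labeled peptide with Gαi1 and full inhibition = labeled peptide alone without protein; negative values mean loss of peptide binding seen as reduced polarization.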 In outline:
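Fluorescence polarization assay: 50 nM Gαi1 with 10 nM FITC-labeled RGS12 GoLoco peptide in 10 mM Tris pH 7.5, 150 mM NaCl, 0.1 mM GDP, 0.05% NP40, 10 min at room temperature with compound.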

The target of assay [14] is Cytochrome P450 2C9 (Homo sapiens) (UniProt P11712). In words: qHTS Assay for Inhibitors and Substrates of Cytochrome P450 2C9 (AID 883). Also: potency is read from the fitted curve at half-maximal effect; nearly all actives have a fitted effect of over 60% in size. The procedure, abridged: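 Human CYP2C9 (10nM) hydroxylated Luciferin-H (100uM, at its KM) to luciferin in 25mM KPO4. Compound was preincubated 10 min at 37C, then NADPH regeneration started a 60 min reaction at 37C. Luminescence was read after detection reagent, normalized to 57uM sulphaphenazole.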

The target of assay [15] is Cytochrome P450 2D6 (Homo sapiens) (UniProt P10635). Description: qHTS Assay for Inhibitors and Substrates of Cytochrome P450 2D6 (AID 891). Also: nearly all actives have a fitted effect of over 60% in size. Also: potency is read from the fitted curve at half-maximal effect. In outline: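 Human CYP2D6 (5 nM) with 30 uM Luciferin-ME EGE (at Km) in 100 mM KPO4, compound preincubated 10 min, then NADPH regeneration system for 60 min at room temperature. Luciferin read by luminescence; normalized to 1.43 uM quinidine.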

The target in assay [16] is Cytochrome P450 2C19 (Homo sapiens) (UniProt P33261). In words: qHTS Assay for Inhibitors and Substrates of Cytochrome P450 2C19 (AID 899). Also: % is scaled to controls: 0 for no effect and ±100 for the full control effect; nearly all actives have a fitted effect of over 60% in size. In outline: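 Human CYP2C19 (5nM) with Luciferin-H EGE at 10uM (its KM) in 50mM KPO4 was preincubated with compound for 10 min at 37C. NADPH regeneration started a 60 min 37C reaction. Luciferin was read by luminescence, normalized to 57uM ketoconazole.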

Assay [17] addresses Cytochrome P450 3A4 (Homo sapiens) (UniProt P08684). In words: qHTS Assay for Activators of Cytochrome P450 3A4 (AID 885). Also: nearly all actives have a fitted effect of over 65% in size. In outline: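 Steps: enzyme/substrate mix dispensed; compound added, 10 min RT; NADPH regeneration solution added, 60 min RT; luciferin detection buffer stops reaction; 20 min later luminescence measured.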
A short description of assay [18]: Confirmation and Secondary Assay for Modulators of Hemoglobin Beta Chain Splicing at IVS2 654 locus (AID 910).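 Also: per-well total GFP intensity by laser scanning cytometry after 2-day treatment; % of control where 0% means no effect.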 The procedure, abridged: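 HeLa cells stably carrying EGFP interrupted by mutant beta-globin IVS2-654 intron (CMV-driven) were treated with compound for 2 days at 37C; corrected splicing was scored as total peak GFP intensity per well (488 nm excitation, 500-520 nm emission).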

Assay [19] is described as follows: qHTS Assay for Identification of Small Molecule Antagonists for NFkB Signaling Pathway (AID 895; active = well fitted inhibition curve with a large enough effect in the signal ratio, with a control signal flat, not every such curve was filed as active; the % refers to the signal ratio; also: potency is read from the fitted curve at half-maximal effect). In outline: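 NFkB-bla ME-180 cervical carcinoma cells with beta-lactamase reporter under NFkB response element; compounds added, then TNF alpha at 10 pM final (EC50), 5 h at 37 C. LiveBLAzer substrate 2 h, room temperature; emission 460/530 nm at 405 nm excitation.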

Assay [20] concerns the target Cytochrome P450 3A4 (Homo sapiens) (UniProt P08684). In words: qHTS Assay for Inhibitors and Substrates of Cytochrome P450 3A4 (AID 884). Also: % is scaled to controls: 0 for no effect and ±100 for the full control effect; nearly all actives have a fitted effect of over 50% in size. The procedure, abridged:
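20 nM human CYP3A4 with 25 uM Luciferin-PPXE (at KM) in 200 mM KPO4, preincubated 10 min with compound; NADPH regeneration started a 60 min RT reaction. Luciferin detected by luminescence, normalized to 57 uM ketoconazole as full inhibition.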

Unmarked numbers belong to inactive results. Results filed as inconclusive are left out. Calls of active or inactive are those of the source. Unless noted, calls follow the shape of the dose curve; as a rule, active = well fitted curve in the direction sought with a large enough effect; inconclusive = small, poorly fitted or top-dose-only effect, or another doubt; inactive = no such curve, though single readings can be large; an effect the other way counts as inactive or inconclusive.

Chain of Cytochrome P450 3A4 (Homo sapiens) (P08684 whole entry, looked up): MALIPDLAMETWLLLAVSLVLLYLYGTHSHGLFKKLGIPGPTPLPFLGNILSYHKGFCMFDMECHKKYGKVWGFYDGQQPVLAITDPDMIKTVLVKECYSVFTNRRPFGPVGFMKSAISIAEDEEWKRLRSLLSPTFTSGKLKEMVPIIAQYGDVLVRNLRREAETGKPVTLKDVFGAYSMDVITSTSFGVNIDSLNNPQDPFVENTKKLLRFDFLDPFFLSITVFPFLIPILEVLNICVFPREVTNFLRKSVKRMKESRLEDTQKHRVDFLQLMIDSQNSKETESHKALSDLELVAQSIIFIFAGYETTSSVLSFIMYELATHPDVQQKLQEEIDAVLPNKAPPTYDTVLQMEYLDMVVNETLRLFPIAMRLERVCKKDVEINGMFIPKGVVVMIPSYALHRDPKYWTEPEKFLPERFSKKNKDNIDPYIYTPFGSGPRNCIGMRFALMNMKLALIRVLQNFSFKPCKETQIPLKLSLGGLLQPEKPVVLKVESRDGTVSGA
Chain of Guanine nucleotide-binding protein G(i) subunit alpha-1 (Homo sapiens) (P63096 whole entry, looked up): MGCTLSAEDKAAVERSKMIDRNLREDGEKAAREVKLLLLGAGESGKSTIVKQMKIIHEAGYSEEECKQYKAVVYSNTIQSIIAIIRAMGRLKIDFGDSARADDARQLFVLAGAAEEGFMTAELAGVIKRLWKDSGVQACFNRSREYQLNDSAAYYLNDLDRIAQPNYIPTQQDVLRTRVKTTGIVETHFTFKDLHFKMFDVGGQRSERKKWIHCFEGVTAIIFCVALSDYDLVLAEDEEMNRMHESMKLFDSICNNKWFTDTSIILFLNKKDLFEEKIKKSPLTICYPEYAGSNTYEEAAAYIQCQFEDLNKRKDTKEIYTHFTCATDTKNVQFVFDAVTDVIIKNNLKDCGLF
Chain of Cytochrome P450 2C19 (Homo sapiens) (P33261 whole entry, looked up): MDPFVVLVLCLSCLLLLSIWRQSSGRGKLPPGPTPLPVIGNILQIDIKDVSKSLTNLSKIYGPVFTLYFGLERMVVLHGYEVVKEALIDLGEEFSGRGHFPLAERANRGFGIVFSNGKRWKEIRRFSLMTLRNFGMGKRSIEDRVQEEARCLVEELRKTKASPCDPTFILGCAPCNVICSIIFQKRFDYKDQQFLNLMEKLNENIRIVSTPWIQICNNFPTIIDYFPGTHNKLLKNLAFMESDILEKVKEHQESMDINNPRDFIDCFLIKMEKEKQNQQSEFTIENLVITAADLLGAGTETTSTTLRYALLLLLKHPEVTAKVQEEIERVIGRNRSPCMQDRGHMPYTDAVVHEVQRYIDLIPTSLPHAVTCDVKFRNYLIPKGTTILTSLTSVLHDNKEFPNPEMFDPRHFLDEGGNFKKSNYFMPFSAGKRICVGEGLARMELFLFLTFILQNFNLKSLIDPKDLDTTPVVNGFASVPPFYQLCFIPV
Chain of Cytochrome P450 2D6 (Homo sapiens) (P10635 whole entry, looked up): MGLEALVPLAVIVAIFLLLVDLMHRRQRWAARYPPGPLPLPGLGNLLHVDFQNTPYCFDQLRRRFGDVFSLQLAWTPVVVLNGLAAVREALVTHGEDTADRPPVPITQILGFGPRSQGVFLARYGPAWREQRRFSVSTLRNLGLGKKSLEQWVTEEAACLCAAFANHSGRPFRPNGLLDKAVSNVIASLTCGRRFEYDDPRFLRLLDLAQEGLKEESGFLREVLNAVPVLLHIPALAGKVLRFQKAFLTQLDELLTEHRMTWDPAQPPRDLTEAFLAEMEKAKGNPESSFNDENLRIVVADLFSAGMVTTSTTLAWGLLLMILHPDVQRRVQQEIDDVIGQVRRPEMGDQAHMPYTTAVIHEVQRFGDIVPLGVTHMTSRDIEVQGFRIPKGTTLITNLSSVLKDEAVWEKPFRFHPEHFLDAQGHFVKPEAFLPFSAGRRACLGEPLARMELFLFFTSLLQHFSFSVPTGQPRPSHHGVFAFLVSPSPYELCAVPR
Chain of Cytochrome P450 2C9 (Homo sapiens) (P11712 whole entry, looked up): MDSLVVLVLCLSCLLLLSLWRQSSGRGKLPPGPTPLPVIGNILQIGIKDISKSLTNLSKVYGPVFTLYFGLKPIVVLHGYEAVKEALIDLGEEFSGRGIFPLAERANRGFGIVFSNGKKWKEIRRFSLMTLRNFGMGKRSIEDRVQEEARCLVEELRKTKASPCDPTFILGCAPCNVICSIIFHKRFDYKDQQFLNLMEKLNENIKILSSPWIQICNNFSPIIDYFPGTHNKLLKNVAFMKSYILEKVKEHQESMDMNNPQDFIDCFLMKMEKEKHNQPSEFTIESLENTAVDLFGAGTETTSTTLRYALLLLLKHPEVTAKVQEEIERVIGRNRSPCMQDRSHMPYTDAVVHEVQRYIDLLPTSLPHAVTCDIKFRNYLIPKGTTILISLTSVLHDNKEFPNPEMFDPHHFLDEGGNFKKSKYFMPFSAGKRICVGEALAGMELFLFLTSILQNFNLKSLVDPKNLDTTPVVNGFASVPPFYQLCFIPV

In the case of `Oc1ccc(Cl)cc1Cc1ccccc1`, the Potency entry in [1] and in [4] was “inactive” in each case. Moreover, the caspase-3 activation is 18.5% in assay [2] and 2.16% in assay [8]. For the same compound, the outcome in assay [3], in assay [5], in [6], in assay [7], in [9] and in [10] was inactive. For the same compound, the compound was classed as inactive in assay [11] and in [12].
For the compound `N#CC(C#N)=Cc1ccc(O)c(O)c1`, the call in assay [13] was inactive. Also, the Potency in [14] is 7.94 µM (active). In addition, the Potency entry in assay [15] and in assay [16] was “inactive” throughout.
For `Clc1ccc(COC(Cn2ccnc2)c2ccc(Cl)cc2Cl)cc1` (stereo not drawn), the caspase-3 activation in [2] was 99.7% (active). The Potency result in assay [4] is “inactive”. Also, the compound was classed as inactive in assay [5], in assay [6], in assay [7], in assay [10], in assay [11] and in [12]. Further, the outcome in [17] and in [18] was inactive.
As for `N[C@@H]1C[C@H]1c1ccccc1`, the compound was called inactive in assay [13]. Also, the Potency result in assay [19] was “inactive”.
On to `CCOP(=S)(OCC)Oc1cc(C)nc(C(C)C)n1`, for which the Potency result in assay [1] and in [4] was “inactive” throughout. Besides, the caspase-3 activation in [2] was 1.42%; in assay [8] it was -0.387%. Further, the call in assay [3], in assay [5], in [6], in [7], in [9] and in assay [10] was inactive. In addition, the outcome in assay [11] and in [12] was inactive.
As to `OCCOc1ccccc1`, the Potency result in assay [1], in assay [4] and in [20] was “inactive” in each case. Further, the caspase-3 activation was -1.54% in [2] and -1.74% in assay [8]. Further, the compound was classed as inactive in assay [3], in assay [5], in assay [6], in assay [7], in assay [9] and in [10]. For the same compound, the result in [11] and in assay [12] was inactive.
For `N[C@@H](Cc1ccc(N(CCCl)CCCl)cc1)C(=O)O`, the Potency in [1] was 31.6 µM (active); in assay [2], 25.1 µM (active); in assay [4], 2.51 µM (active). For the same compound, the compound was classed as inactive in assay [3], in assay [5], in assay [9], in assay [10] and in [17]. The caspase-3 activation in assay [8] is 116% (active).
In the case of `NCC(CC(=O)O)c1ccc(Cl)cc1` (stereo not drawn), the result in assay [13], in assay [17] and in assay [18] was inactive. The Potency in [19] is 5.62 µM (active).
With `COc1ccccc1N1CCNCC1`, the result in assay [13] and in assay [18] was inactive. In addition, the Potency entry in [20] and in [16] was “inactive” each time.
With `CCCN1CCC[C@@H]2Cc3nc(N)ncc3C[C@H]21`, the call in assay [13] was inactive. Moreover, the Potency entry in assay [19] is “inactive”.
On to `c1ccc2c(c1)Nc1ccccc1S2`, for which the Potency entry in assay [1] and in assay [4] was “inactive” throughout. Besides, the caspase-3 activation in assay [2] was 0.561%; in assay [8], -0.251%. Besides, the call in [3], in assay [5], in [6], in [7], in assay [9] and in assay [10] was inactive. The call in [11] and in assay [12] was inactive.
As for `Fc1ccc(C(OCCN2CCN(CCCc3ccccc3)CC2)c2ccc(F)cc2)cc1`, the compound was classed as inactive in assay [13].
As for `Clc1cccc(N2CCNCC2)c1`, the result in [13] and in assay [17] was inactive. Further, in assay [15], the Potency is 3.98 µM (active).
Regarding `CNCC(O)c1ccc(O)cc1` (stereo not drawn), the Potency result in [1], in [4] and in [20] was “inactive” each time. Also, the caspase-3 activation is 2.25% in [2] and -0.124% in [8]. Moreover, the compound was classed as inactive in [3], in assay [5], in [6], in assay [7], in assay [9] and in assay [10]. The result in assay [11], in assay [12] and in assay [13] was inactive.
In the case of `CCn1cc(C(=O)O)c(=O)c2ccc(C)nc21`, the compound was called inactive in assay [13].
Regarding `Nc1ccncc1`, the compound was called inactive in assay [13] and in [18].
`C[C@]12C/C(=C/O)C(=O)C[C@@H]1CC[C@@H]1[C@@H]2CC[C@@]2(C)[C@H]1CC[C@]2(C)O`: the caspase-3 activation in assay [2] was 15%. Further, the compound was classed as inactive in [3], in assay [5], in assay [6], in assay [7] and in assay [11]. In addition, the Potency entry in [4] is “inactive”.
Consider `Cc1ccc(S(=O)(=O)N[C@@H](CCCCN)C(=O)CCl)cc1`, for which, in assay [13], the call was inactive. The Potency in assay [19] is 11.2 µM (active).
In the case of `CCCN1CCC[C@@H]2Cc3[nH]ncc3C[C@H]21`, the result in assay [13] was inactive. Further, the Potency entry in assay [20] and in [19] was “inactive” each time.
Turning to `CC(=O)[C@H]1CC[C@H]2[C@@H]3CC[C@H]4C[C@H](O)CC[C@]4(C)[C@H]3C(=O)C[C@]12C`, the call in assay [13] was inactive.
